Sampled rows, rich in hits. Any-hit rate of the full collection: about 0.66%.
SK-BR-3 tox 24h: SK-BR-3 proliferation inhibitors; SK-BR-3 viability, CellTiter-Glo ATP luminescence, 24 h; hits give low values; viability, % at 10 µM; 41,000 tested, 0.47% active;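 active = viability at or below the median of all test compounds minus 3 SD, in both replicates if run twice, cut at about 45% in these data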;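 also: 100% = median untreated cell wells and 0% = median positive control drug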
mHtt clearance: mutant huntingtin protein clearance | HeLa Exon1htt(103Q)mCFP, aggregate imaging; zero = plate's median compound well | inhibition, % at 1.5 µM | 47,000 tested, 0.42% active | AID 853;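 active = inhibition of aggregate fluorescence above about 70%, also judged a hit by eye on the cell image, limit read from the data, passing the limit was not always enough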;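 also: cells exposed to compound for three days before fixation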
* = called active by the depositor.

CCn1nc(-c2ccccc2)nc2c(=O)n(C)c(=O)nc1-2 was read as SK-BR-3 tox 24h 38*.
For O=C(c1sc2ccccc2c1Cl)N1CCC2(CC1)OCCO2 the results were SK-BR-3 tox 24h 92 and mHtt clearance -92.
CN1CCc2nc3sc(C(=O)NC(C)(C)C)c(N)c3cc2C1 was read as mHtt clearance 24.
Screening C=CCn1c(O)c(C(CC)=NCc2cc(OC)cc(OC)c2)c(=O)[nH]c1=O returned SK-BR-3 tox 24h 34* and mHtt clearance -32.
Screening Cc1c(C(=O)N2CCC3(CC2)OCCO3)sc2ncnc(N3CCN(c4ccccn4)CC3)c12 returned SK-BR-3 tox 24h 38*.
`C=CCN(CC=C)Cc1c[nH]c2ccccc12` gave SK-BR-3 tox 24h 27*.
For CCCCc1nc2ccccc2c(=O)n1-c1ccc(Cl)cc1[N+](=O)[O-] the results were mHtt clearance -4.
O/N=C/c1c[nH]c2ccccc12 was read as SK-BR-3 tox 24h 96 and mHtt clearance 26.
For CCn1c(O)c(C(c2ccccn2)c2c(O)n(CC)c(=S)[nH]c2=O)c(=O)[nH]c1=S the results were mHtt clearance -67.
CN1C(=O)C(=Cc2ccccc2Oc2ccc(Cl)cc2)C(=O)N(C)C1=O was read as mHtt clearance 82*.
C=CCn1c(O)c(C(CC)=NCCCO)c(=O)[nH]c1=O was read as SK-BR-3 tox 24h 44* and mHtt clearance 24.
For Nc1nnc(CCN2CCCCC2)s1 the results were mHtt clearance -10.
C=CCn1c(O)c(C(CC)=Nc2ccccc2NC(C)=O)c(=O)[nH]c1=O was read as SK-BR-3 tox 24h 117 and mHtt clearance 6.
For COc1ccc(C2SCC(=O)Nc3c2c(=O)[nH]n3C2CCCCCC2)cc1OC (stereo not given) the results were SK-BR-3 tox 24h 96.
Screening Cc1cccc(NC(=O)CSc2nnc([C@@H](N)Cc3c[nH]c4ccccc34)o2)c1C returned SK-BR-3 tox 24h 88 and mHtt clearance -8.
CCN1CC=C(c2c[nH]c3ccccc23)CC1 was read as mHtt clearance 41.
`Cc1nnc(SCc2nc3ccccc3c(=O)n2-c2ccccc2Cl)n1N` gave SK-BR-3 tox 24h 112 and mHtt clearance 72*.
Cc1ccc2nc(N3CCN(C)CC3)[nH]c2c1 was read as SK-BR-3 tox 24h 51 and mHtt clearance 5.
For OCc1cnc[nH]1 the results were SK-BR-3 tox 24h 90.
Screening c1ccc2c(c1)OCC(C1=NCCN1)O2 (stereo not given) returned SK-BR-3 tox 24h 88.
`CCCCn1c(O)c(C(CC)=NCc2ccc3c(c2)OCO3)c(=O)[nH]c1=O` gave SK-BR-3 tox 24h 90 and mHtt clearance -9.

Screening results from PubChem BioAssay.
